Laboratory results from PubChem BioAssay AID2284143 (EPA ToxCast).
Active and inactive are the calls of the source. The calls were made as follows: active = hit-call score of the fitted dose curve at least 0.9, where 1 is the maximum; inactive = score below 0.9.

These compounds were tested against human Adenosine Receptor A2A, ADORA2A (gene 135) (UniProt P29274) (assay: ERF_FR_GPCR_hADORA2A: Eurofins (ERF) G Protein-Coupled Receptor (GPCR) Radioligand Binding LeadHunter Assay for human Adenosine Receptor A2A Agonism, conducted at France lab site).
human Adenosine Receptor A2A, ADORA2A (gene 135), sequence (P29274 whole entry, looked up): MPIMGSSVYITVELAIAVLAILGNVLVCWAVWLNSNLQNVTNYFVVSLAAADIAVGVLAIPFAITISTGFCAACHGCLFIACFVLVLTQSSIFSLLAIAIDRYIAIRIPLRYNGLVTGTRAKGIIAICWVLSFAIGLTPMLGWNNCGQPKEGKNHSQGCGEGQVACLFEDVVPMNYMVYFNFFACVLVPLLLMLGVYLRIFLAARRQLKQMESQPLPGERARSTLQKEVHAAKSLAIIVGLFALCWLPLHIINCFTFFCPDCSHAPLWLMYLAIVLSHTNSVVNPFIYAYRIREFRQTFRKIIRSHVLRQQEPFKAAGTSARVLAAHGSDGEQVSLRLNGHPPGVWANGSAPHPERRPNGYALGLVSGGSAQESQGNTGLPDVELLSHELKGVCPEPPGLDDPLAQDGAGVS
Experimental: ERF_FR_GPCR_hADORA2A is a biochemical, single-readout assay that uses extracted gene-proteins in a cell-free assay. Measurements were taken 2 hour after chemical dosing in a 96-well plate. See A2A Human Adenosine GPCR Binding (Agonist Radioligand) Assay, Cerep.ERF_FR_GPCR_hADORA2A is an assay component calculated from the ERF_FR_GPCR_hADORA2A assay. It is designed to measure radioligand binding using a type of binding reporter as detected by scintillation counting with radiometry technology.Data from the assay component ERF_FR_GPCR_hADORA2A was analyzed at the assay endpoint, ERF_FR_GPCR_hADORA2A, in the positive analysis fitting direction relative to DMSO as the negative control and baseline of activity. Using a type of binding reporter, gain-of-signal activity can be used to understand changes in binding as they relate to gene ADORA2A. To generalize the intended target to other relatable targets, this assay endpoint is annotated to the gpcr intended target family, where the subfamily is adenosine.
Human cells are incubated for 60 minutes in room temprature, using [3H]CGS 21680 ligand at 6 Kd (nM) with NECA control inhibitor.Test Sample Requirements: Minimum for 1) Screen: 60 ul of 10 mM stock -OR- 1 mg (pre-weighed) for […] uM final testing. 2) Dose Response: 90 ul of 10 mM stock -OR- 1 mg (pre-weighed) for a top concentration at 10 uM.
With `O=C(/C=C/c1ccc(O)cc1)CC(=O)/C=C/c1ccc(O)cc1` the AC50 was 421 nM (active).
